PubChem BioAssay (EPA / NIEHS)
Several values for one entry are separate records, joined by “and”; a condition that tells them apart may be missing. Equal values may be shown once. The source holds several records for some structures; these can differ, active in one and inactive in another. Activity calls are given as the source filed them. The calls were made as follows: active = hit-call score of the fitted dose curve at least 0.9, where 1 is the maximum; inactive = score below 0.9.

Tests used:
[1] = read-out: Intercellular Adhesion Molecule 1 (ICAM1), ICAM1 (gene 3383); assay: BSK_BE3C_ICAM1: BioMAP Diversity Plus: BE3C Assay for Intercellular Adhesion Molecule 1 (ICAM1) Biomarker Activity (AID 2284278); settings: primary human bronchial epithelial cells
In short: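 Primary human bronchial epithelial cells were exposed to compound for 24 h, after which cell-surface ICAM-1 was quantified by ELISA. Activity was fitted in the gain-of-signal direction against DMSO as negative control and baseline.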

[2] = read-out: Interferon-inducible T-cell alpha chemoattractant (ITAC), CXCL11 (gene 6373); assay: BSK_BE3C_ITAC: BioMAP Diversity Plus: BE3C Assay for Interferon-inducible T-cell alpha chemoattractant (ITAC) Biomarker Activity (AID 2284279); settings: primary human bronchial epithelial cells
In short: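 The assay measures I-TAC levels by ELISA in human primary bronchial epithelial cell cultures 24 hours after chemical treatment. Values reflect signal increase over the DMSO baseline.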

[3] = read-out: Interleukin-8 (IL8), CXCL8 (gene 3576); assay: BSK_BE3C_IL8: BioMAP Diversity Plus: BE3C Assay for Interleukin-8 (IL8) Biomarker Activity (AID 2284280); settings: primary human bronchial epithelial cells
In short: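 ELISA read-out of IL-8 in human lung bronchial epithelial primary cell cultures, 24 h post-dosing; endpoint analysed as signal increase relative to DMSO baseline.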

[4] = read-out: Epidermal growth factor receptor (EGFR), EGFR (gene 1956); assay: BSK_BE3C_EGFR: BioMAP Diversity Plus: BE3C Assay for Epidermal growth factor receptor (EGFR) Biomarker Activity (AID 2284281); settings: primary human bronchial epithelial cells
In short: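 Primary human lung bronchial epithelial cells; compound, 24 h; EGFR measured by ELISA; positive-direction fit vs DMSO baseline.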

KRT18 (gene 3875) = assay: BSK_BE3C_Keratin818: BioMAP Diversity Plus: BE3C Assay for Keratin 818 Biomarker Activity (AID 2284282); settings: primary human bronchial epithelial cells
In short: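 Human primary bronchial epithelial cells in the BE3C system were exposed to test chemical for 24 h, then Keratin 8/18 was quantified by ELISA. Activity was fitted in the positive direction against DMSO as negative control and baseline.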

[5] = read-out: Matrix Metallopeptidase 9 (MMP9), MMP9 (gene 4318); assay: BSK_BE3C_MMP9: BioMAP Diversity Plus: BE3C Assay for Matrix Metallopeptidase 9 (MMP9) Biomarker Activity (AID 2284283); settings: primary human bronchial epithelial cells
In short: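 ELISA read-out of MMP-9 after 24 h compound exposure of human lung bronchial epithelial primary cells (BE3C). Fit in gain direction vs DMSO negative control; total protein by SRB in parallel cultures flagged overt cytotoxicity.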

[6] = read-out: Plasminogen activator inhibitor-1 (PAI1), SERPINE1 (gene 5054); assay: BSK_CASM3C_PAI1: BioMAP Diversity Plus: CASM3C Assay for Plasminogen activator inhibitor-1 (PAI1) Biomarker Activity (AID 2284284); settings: primary human coronary artery smooth muscle cells;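 also: PAI-1 protein level measured by ELISA 24 h after dosing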
[7] = read-out: Monocyte Chemoattractant Protein-1 (MCP1), CCL2 (gene 6347); assay: BSK_hDFCGF_MCP1: BioMAP Diversity Plus: hDFCGF Assay for Monocyte Chemoattractant Protein-1 (MCP1) Biomarker Activity (AID 2284285); settings: primary human foreskin fibroblasts
In short: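 Human foreskin fibroblasts (hDFCGF system) were exposed to compound and secreted MCP-1 was measured by ELISA after 24 hours. Activity was fitted relative to DMSO. Cytotoxicity was checked by SRB total-protein staining in parallel cultures.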

[8] = read-out: Intercellular Adhesion Molecule 1 (ICAM1), ICAM1 (gene 3383); assay: BSK_hDFCGF_ICAM1: BioMAP Diversity Plus: hDFCGF Assay for Intercellular Adhesion Molecule 1 (ICAM1) Biomarker Activity (AID 2284287); settings: primary human foreskin fibroblasts
In short: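 Primary human foreskin fibroblasts (hDFCGF system) dosed with chemical; ICAM-1 quantified by ELISA at 24 h relative to DMSO. Parallel SRB total-protein staining to assess overt cytotoxicity.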

[9] = read-out: TIMP metallopeptidase inhibitor 2 (TIMP2), TIMP2 (gene 7077); assay: BSK_hDFCGF_TIMP2: BioMAP Diversity Plus: hDFCGF Assay for TIMP metallopeptidase inhibitor 2 (TIMP2) Biomarker Activity (AID 2284289); settings: primary human foreskin fibroblasts
In short: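 Primary human foreskin fibroblasts in the hDFCGF system, dosed for 24 h; TIMP-2 level measured by ELISA, fitted in the positive direction against DMSO; cytotoxicity checked in parallel by sulforhodamine B total protein staining.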

[10] = read-out: Matrix Metallopeptidase 9 (MMP9), MMP9 (gene 4318); assay: BSK_BF4T_MMP9: BioMAP Diversity Plus: BF4T Assay for Matrix Metallopeptidase 9 (MMP9) Biomarker Activity (AID 2284276); settings: primary human bronchial epithelial cells with fibroblasts
In short: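 Co-culture of human bronchial epithelial cells and dermal fibroblasts dosed for 24 h; MMP-9 quantified by ELISA and fitted upward versus DMSO. Cytotoxicity monitored in parallel cultures by SRB total-protein staining at the biomarker time point.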

[11] = read-out: Interleukin-8 (IL8), CXCL8 (gene 3576); assay: BSK_IMphg_IL8: BioMAP Diversity Plus: IMphg Assay for Interleukin-8 (IL8) Biomarker Activity (AID 2284277); settings: primary human endothelial cells with macrophages
In short: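 Co-culture of human venular endothelial cells and macrophages exposed to chemicals for 24 h; IL-8 quantified by ELISA and compared against the DMSO baseline, with SRB total-protein staining in parallel cultures for cytotoxicity.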

[12] = read-out: Vascular cell adhesion molecule 1 (VCAM1), VCAM1 (gene 7412); assay: BSK_IMphg_VCAM1: BioMAP Diversity Plus: IMphg Assay for Vascular cell adhesion molecule 1 (VCAM1) Biomarker Activity (AID 2284286); settings: primary human endothelial cells with macrophages
In short: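 Human venular endothelial cells co-cultured with macrophages; VCAM-1 quantified by ELISA 24 h after dosing, fitted in the positive direction against DMSO. Cytotoxicity was checked in parallel cultures by SRB total-protein staining (0.1% SRB after 10% TCA fixation, 560 nm).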

CD40, CD40 (gene 958) = assay: BSK_IMphg_CD40: BioMAP Diversity Plus: IMphg Assay for CD40 Biomarker Activity (AID 2284288); settings: primary human endothelial cells with macrophages
In short: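 Venular endothelial cells co-cultured with macrophages (human primary), CD40 measured by ELISA 24 h after dosing. Positive-direction fit vs DMSO baseline; cytotoxicity tracked by SRB total-protein staining in parallel cultures.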

[13] = read-out: Interleukin-1 alpha (IL1a), IL1A (gene 3552); assay: BSK_IMphg_IL1a: BioMAP Diversity Plus: IMphg Assay for Interleukin-1 alpha (IL1a) Biomarker Activity (AID 2284290); settings: primary human endothelial cells with macrophages
In short: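 Human venular endothelial cells co-cultured with macrophages, IMphg system. IL-1α is measured by ELISA 24 h after dosing and fitted in the positive direction against DMSO. Cytotoxicity is assessed by SRB staining of parallel cultures.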

[14] = read-out: E-selectin (Homo sapiens) (UniProt P16581); assay: BSK_IMphg_ESelectin: BioMAP Diversity Plus: IMphg Assay for Eselectin Biomarker Activity (AID 2284291); settings: primary human endothelial cells with macrophages
In short: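 Human venular endothelial cell–macrophage co-culture, E-selectin measured by ELISA 24 h after chemical dosing. Signal fitted in the positive direction against DMSO as negative control and baseline.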

[15] = BSK_IMphg_SRB: Viability Assessment in the BioMAP Diversity Plus: IMphg Assay (AID 2284292); settings: primary human endothelial cells with macrophages;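 also: measured one day after compound addition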
In short: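 Human venular endothelial cells with macrophages, 24 h after chemical dosing; total protein by 0.1% SRB staining after 10% TCA fixation, read at 560 nm. Positive-direction fitting versus DMSO baseline.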

[16] = read-out: Macrophage colony-stimulating factor (MCSF), CSF1 (gene 1435); assay: BSK_IMphg_MCSF: BioMAP Diversity Plus: IMphg Assay for Macrophage colony-stimulating factor (MCSF) Biomarker Activity (AID 2284293); settings: primary human endothelial cells with macrophages
In short: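 Co-culture of human venular endothelial cells and macrophages, 24 hours of chemical exposure. M-CSF quantified by ELISA, with parallel SRB total-protein staining for cytotoxicity; activity fitted relative to DMSO.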

[17] = read-out: Interleukin-10 (IL10), IL10 (gene 3586); assay: BSK_IMphg_IL10: BioMAP Diversity Plus: IMphg Assay for Interleukin-10 (IL10) Biomarker Activity (AID 2284294); settings: primary human endothelial cells with macrophages
In short: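 Human venular endothelial cells cocultured with macrophages, dosed 24 h; IL-10 measured by ELISA, activity relative to DMSO. Cytotoxicity assessed in parallel cultures by sulforhodamine B total-protein staining.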

[18] = BSK_IMphg_SRB.Mphg: Macrophage Viability Assessment in the BioMAP Diversity Plus: IMphg Assay (AID 2284295); settings: primary human endothelial cells with macrophages
In short: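 Venular endothelial cells co-cultured with macrophages, read 24 h after dosing. Total protein measured by 0.1% SRB staining after 10% TCA fixation, absorbance at 560 nm. Fitted in positive direction against DMSO baseline.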

Measured: AC50

E-selectin (Homo sapiens), sequence (P16581 whole entry, looked up): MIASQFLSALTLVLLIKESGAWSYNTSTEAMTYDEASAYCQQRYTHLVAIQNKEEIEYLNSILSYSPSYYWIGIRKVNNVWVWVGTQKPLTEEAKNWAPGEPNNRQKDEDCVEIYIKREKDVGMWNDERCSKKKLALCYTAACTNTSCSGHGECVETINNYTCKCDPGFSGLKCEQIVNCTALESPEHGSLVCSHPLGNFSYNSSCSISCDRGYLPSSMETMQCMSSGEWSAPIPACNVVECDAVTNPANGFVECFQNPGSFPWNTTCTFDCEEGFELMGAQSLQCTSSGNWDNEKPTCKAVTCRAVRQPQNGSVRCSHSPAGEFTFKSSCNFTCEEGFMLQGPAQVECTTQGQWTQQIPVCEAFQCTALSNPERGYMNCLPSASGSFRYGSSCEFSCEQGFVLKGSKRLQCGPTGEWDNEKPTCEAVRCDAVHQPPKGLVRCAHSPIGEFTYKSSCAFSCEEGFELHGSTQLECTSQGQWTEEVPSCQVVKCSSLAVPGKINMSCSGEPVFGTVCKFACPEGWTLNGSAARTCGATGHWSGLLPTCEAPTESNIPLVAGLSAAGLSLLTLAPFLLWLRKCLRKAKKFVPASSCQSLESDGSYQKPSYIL

c1ccc(Nc2cccc3ccccc23)cc1
active: [1] 12.7 µM | [2] 27.2 µM and 30.3 µM | [4] 17.6 µM and 37 µM | KRT18 (gene 3875) 20 µM | [5] 20 µM and 26.6 µM | [7] 20.8 µM and 14.2 µM | [8] 33.6 µM and 34.1 µM | [9] 33 µM and 31.1 µM
inactive: [1] | [3] | [6]

Nc1nc(N)nc(-c2ccccc2)n1
inactive: [1] | [2] | [3] | [4] | KRT18 (gene 3875) | [5] | [6] | [7] | [8] | [9]

CCCC(C)C(=O)OCC (stereo unspecified)
inactive: [1] | [2] | [3] | [4] | KRT18 (gene 3875) | [5] | [6] | [7] | [8] | [9]

Oc1ccccc1Cc1ccccc1O
inactive: [1] | [2] | [3] | [4] | KRT18 (gene 3875) | [5] | [6] | [7] | [8] | [9]
active: [5] 20 µM

CC(CCC(=O)O)(c1ccc(O)cc1)c1ccc(O)cc1
inactive: [1] | [2] | [3] | [4] | KRT18 (gene 3875) | [5] | [6] | [7] | [8] | [9]

CCCCCCCCCCCC(=O)N(C)CC(=O)O
inactive: [1] | [2] | [3] | [4] | KRT18 (gene 3875) | [5] | [6] | [7] | [8] | [9]
active: [7] 5.84 µM

CC(C)C(=O)OCCc1ccccc1
inactive: [1] | [2] | [3] | [4] | KRT18 (gene 3875) | [5] | [6] | [7] | [8] | [9]
active: KRT18 (gene 3875) 0.522 µM

O=C(O)C(F)(F)C(F)(F)C(F)(F)C(F)(F)C(=O)O
inactive: [10] | [11] | [1] | [2] | [3] | [4] | KRT18 (gene 3875) | [5] | [6] | [7] | [12] | [8] | CD40, CD40 (gene 958) | [9] | [13] | [14] | [15] | [16] | [17] | [18]

C[N+](C)(C)CCCNS(=O)(=O)C(F)(F)C(F)(F)C(F)(F)C(F)(F)C(F)(F)C(F)(F)C(F)(F)C(F)(F)F
active: [10] 9.46 µM and 30 µM | [11] 43 µM and 30 µM | [3] 18.1 µM | [7] 44.8 µM and 44.4 µM | [12] 13.9 µM and 22.4 µM | CD40, CD40 (gene 958) 21.8 µM and 23.9 µM | [9] 8.16 µM | [14] 30 µM | [15] 34.3 µM and 42.3 µM | [17] 41 µM and 36.9 µM | [18] 46.2 µM and 30 µM
inactive: [1] | [2] | [4] | KRT18 (gene 3875) | [5] | [6] | [8] | [9] | [13] | [14] | [16]
